Measurements reported in ChEMBL document CHEMBL3988442, “University of Dundee, Small-Polar-MMV Screening Library” (2021).
Screen size: about 48,000 compounds; about 13,000 (27%) showed an effect of 50% or more. Some of the results follow.

Test system: Wolbachia pipientis
Test: Anti-Wolbachia Cell-Based Screen
Type: functional
Design: scale not given: in the data most compounds retested in dose-response had high values
Details: 5 µM

Compound | Percent Effect [%]
COCC(c1cccc(C(F)(F)F)c1)N(C)C(=O)c1cc(C)no1 (centres undefined) | -19.18
Cc1nc(CN2CCCC(CCc3ccccc3F)C2)c[nH]1 (centres undefined) | 15.72
CN(C)c1ncc2c(n1)CCCC2NC(=O)c1ccsc1 (centres undefined) | -6.116
CC(C(N)=O)n1nc(-c2cccs2)cc(N)c1=O (centres undefined) | 54.84
Cc1cccc(C(=O)N2CCCN(CCCSCC#N)CC2)c1 | 95.07
N#Cc1cccc(Oc2ccc(CN3CCCC3)cc2Cl)n1 | 1.122
CC(C)NC(=O)N1CCC(n2ccc(C(F)(F)F)n2)CC1 | -15.91
CCNC(=O)NC(=O)CN1CCOC(c2cccc(Br)c2)C1 (centres undefined) | -11.97
COCCC(=O)N1Cc2[nH]nc(COc3cccnc3)c2C1 | -7.677
O=C(NC1CCCNC1=O)c1ccc2nc(-c3ccc(F)cc3)cn2c1 (centres undefined) | -16.52
COCc1ccc(C(=O)N2CCN(CCS(C)(=O)=O)CC2)cc1 | 1.51
CC1=C(C(=O)N(C)Cc2n[nH]c3c2CCCCC3)C(C)NC(=O)N1 (centres undefined) | 97.58
CCOCc1nc(CSc2ccncc2)n(C)n1 | -5.223
CC(C)Oc1cccc(-c2nc3c([nH]2)CCCNC3=O)c1 | 99.49
Cc1cc(C)n(-c2nc(C(=O)NCCS(=O)(=O)N3CCCCC3)cs2)n1 | 95.89
CC(C)(C)OC(=O)N1CCC[C@H](NCc2cc[nH]c2)C1 | -5.919
Cc1ccc(CNC2(Cc3cc(-c4ccccc4)on3)COC2)o1 | -15.57
c1ccc(CN2CCC(Nc3ncnc4c3CCNCC4)C2)cc1 (centres undefined) | 76.79
Cc1cccc(NC(=O)CN(C)C(=O)c2ccc(OC(C)C)nc2)n1 | 4.087
COc1ccccc1C(=O)NS(=O)(=O)c1cccc(C#N)c1 | 106.4
CCN(CC)CCSc1nnc(N2CCN(c3ccc(F)cc3)CC2)s1 | 10.77
CCCc1ncc(C(=O)N2CCOC(c3nc(C)n[nH]3)C2)s1 (centres undefined) | 1.166

Compound | Percent Effect [%]
CS(=O)(=O)CCCN(CCc1cccc(F)c1)C1CC1 | 89.73
CC(C)COC(=O)N1CC(=O)N(Cc2ccco2)CC(O)C1 (centres undefined) | 111.6
CC(C)OCCCNC(=O)NC(C)c1ccc(-n2cncn2)cc1 (centres undefined) | 21.75
Cc1ccc(OCC(=O)NCc2ccco2)nc1 | -11.41
CCCNC(=O)C(C)Nc1ccc(COCC)cc1 (centres undefined) | -5.955
Cc1nc(C)c(CC(=O)N2C[C@@H](C(=O)O)[C@H](c3ccccc3C)C2)s1 | -4.112
CN(C)C1CCN(C(=O)NCc2ccccc2Cn2cncn2)CC1 | -21.25
Cc1ccccc1C1CCCN1C(=O)CN1CC2(CCNCC2)OC1=O (centres undefined) | -3.464
CC(C)c1noc(-c2cccc(OCC(N)=O)c2)n1 | 109.4
COCC(=O)N1CCC2(COCc3cnc(NCc4ccco4)nc32)C1 (centres undefined) | 94.68
COc1ccc(CC(=O)Nc2c(C)nc(N3CCOCC3)nc2C)cc1 | 11.03
COc1ccc2c(c1)nc1n2[C@@H](CNC(=O)c2ccccn2)COC1 | 1.575
Cc1cc(CNC2CCCN(c3cccnn3)C2)no1 (centres undefined) | 3.501
Cc1ncc(S(=O)(=O)N(CC(C)C)c2cccc(O)c2)s1 | -3.046
CCCN1C[C@H]2CC[C@@H]1CN(Cc1ccc(-n3cccn3)cc1)C2 | 12.23
Cc1cccc(C(=O)Nc2ccc(OC3CCOCC3)c(C)c2)n1 | 4.017
CNC(=O)c1cnc2n1CCN(Cc1cccnc1OC)C2 | -12.45
O=C(O)C(F)(F)F.O=S(=O)(c1cccs1)N1CCCn2nnc(CN3CCCCC3)c2C1 | -14.53
C[C@H](NC(=O)Cc1csc(-c2cccc(Cl)c2)n1)C(=O)O | 100.7
Cc1noc(C)c1CN1C(=O)[C@H]2CC[C@@H]1CN(Cc1cccc(O)c1)C2 | -12.83
O=C(c1ccc(-n2cccn2)nc1)N1CCCC(c2cnccn2)C1 (centres undefined) | 143.5
CCc1noc(C2CCCCN2C(=O)c2ccn(C3CCCC3)n2)n1 (centres undefined) | 52.74

Compound | Percent Effect [%]
CN1C[C@H](COCC2CC2)[C@H]2CCN(Cc3ccco3)CC[C@H]2C1=O | -20.01
O=C1N(Cc2cccc(F)c2F)CCCC1(O)CNCc1ccccn1 (centres undefined) | -29.29
CCN(CC(F)(F)F)C(=O)C1CCCN(Cc2ccccn2)C1 (centres undefined) | 10.59
CC(C)(C)c1nnc(CNc2cc(F)ccc2OCC2CCCO2)o1 (centres undefined) | 0.05226
O=C(O)CSc1nnc(-c2ccn[nH]2)n1-c1ccccc1C(F)(F)F | -29.49
CN(C)Cc1nc2c(o1)CN(C(=O)NCc1cccc(F)c1)C2.O=C(O)C(F)(F)F | -9.503
CN(C)Cc1nnc(C2CCN(c3nccc(N)n3)CC2)n1C1CC1 | 9.294
CCNC(=O)[C@@H]1C[C@@H](N)CN1Cc1ccc(-c2ccccc2C#N)o1 | -0.5053
CN(CCCO)Cc1cc(Cl)ccc1OCC(O)CN1CCCCCC1 (centres undefined) | 86.94
CN(C)C(=O)N1CCC(C2C(=O)Nc3ccccc32)CC1 (centres undefined) | -38.16
N#Cc1cccnc1OC1CCN(C(=O)c2cc(C3CC3)on2)CC1 | -1.829
CCN(CC)S(=O)(=O)CCNc1ncnc2cc(F)c(F)cc12 | 0.3954
N#Cc1cccc(CNCCC(=O)N2CCc3sccc3C2)c1 | -10.34
CCc1ccc(C(=O)O)cc1S(=O)(=O)Nc1ccc(F)c(C#N)c1 | 3.443
O=C(NC1CCCCC1)C1CCCN(C(=O)Nc2ccccn2)C1 (centres undefined) | 6.063
CCc1ncc(C(=O)NCCN2CCNC2=O)cn1 | 99.04
CS(=O)(=O)CCCNC(=O)NC1CC(c2cccc(Cl)c2)C1 (centres undefined) | -3.705
CCNc1ccnc(NC2CCN(C(=O)c3ccc(C)cc3)CC2)n1 | 10.68
COc1ccc2c(c1)OCC(CNC(=O)c1ccc(=O)n(C)c1)C2 (centres undefined) | 0.3526
Cc1cccc(C(=O)N2CCn3cnc(COCC4CC4)c3C2)c1 | -5.443
